Data taken from PubChem BioAssay (NCI).
This is part of a sample that, as a whole, favours compounds with a hit. Of some 83,000 tested, about 20% had one in any assay.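 Values shown are percent growth following 48 h exposure of cells in 96-well plates to a single concentration of compound; below 10 was considered active.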 Unmarked numbers belong to inactive results. Calls of active or inactive are those of the source.

System: SK-MEL-28 melanoma
Test: NCI-60 one-dose screen, 48 h (100 = growth as untreated, 0 = no growth, -100 = all killed)
Details: 10 µM unless noted
Protocol: Growth inhibition of the SK-MEL-28 human tumor cell line is measured as a screen for anti-cancer activity. Cells are grown in 96 well plates and exposed to the test compound for 48 hours. Compounds are tested at a single concentration, which is 10^-5 M for most compounds. The reported endpoint is percent growth (GI% or GIPRCNT), where numbers from 0 - 100% represent growth inhibition, and numbers from -100% - 0 represent cell death. For example, a value of 40 represents 60% growth inhibition. A value of 0 means no net growth occurred over the course of the experiment. A value of -40 indicates 40% of cells at the beginning of the experiment died by the end of the experiment. A value of -100 means all cells are dead at the end of the experiment.
NCI-60 Human Tumor Cell Lines Screen was performed using the standard one-dose NCI protocol, which is described in more detail at https://dtp.cancer.gov/discovery_development/nci-60/default.htm.
Compounds with GIPRCNT values below 10 were considered active. Activity score was based on GIPRCNT using the following formula: […]
Score is 0 for GIPRCNT values of 100 or above, 50 for GIPRCNT values of 0, and 100 for GIPRCNT values of -100.

| SMILES | growth |
| --- | --- |
| COCn1c(C(=O)OC)cc2oc(/C=C3/SC(=S)N(N)C3=O)cc21 | 92.9% |
| O=C(NCCCl)Nc1nccnc1OCc1ccc(F)cc1 | 109% |
| COC(=O)c1ccc2[nH]c(O)c(C(=Nc3ccc(N(C)C(=O)CN4CCN(C)CC4)cc3)c3ccc4c(c3)OCO4)c2c1 | 20.8% |
| CCCCN(CCCC)CC(O)CN(CC)CC (stereo not given) | 109% |
| O=C(Nc1ccc(-n2cc(-c3ccncc3)c(-c3ccc(Cl)c(O)c3)n2)cc1)c1ccc(Cl)c(C(F)(F)F)c1 | -38.3% (active) |
| COC(=O)/C(Br)=C/c1c[nH]c2ccc(Br)cc12 | 105% |
| COC(=O)CC(=O)C(=O)OC | 111% |
| N/C(=N\O)c1ccncc1 | 109% |
| O=C(/C=C1\C(=O)N(Cc2ccc([N+](=O)[O-])cc2)c2ccccc21)c1ccc(OCCN2CCCCC2)cc1 | -51% (active) |
| CCOc1ccc(N(C)c2ccc(/C=C/C3=[N+](C)c4ccccc4C3(C)C)cc2)cc1 | 19% |
| CCCCN(CCCC)c1ccc(C(=O)O)cc1 | 107% |
| CC(=O)N(N=O)c1ccc([N+](=O)[O-])cc1Cl | 68.5% |
| Cc1nc2c(nnn2-c2ccccc2)c2nc(-c3ccc(Cl)cc3)oc(=O)c12 | 102% |
| COc1ccc(C2C3(C#N)C(N)=NC(=C(C#N)C#N)C23C#N)cc1OC (stereo not given) | 115% |
| COc1ccc2oc(=O)cc(CN3C(=O)S/C(=C\c4ccc(Cl)cc4)C3=O)c2c1 | 101% |
| O=C(Nc1cccc(Cn2c(=O)[nH]c3ccc(Oc4ncccn4)cc3c2=O)c1)c1ccc(Cl)cc1 | 69.3% |
| Cc1ccc(CC(=O)O)c(C)c1 | 113% |
| c1ccc(Nc2ncc3c(n2)-c2cccn2CC3)cc1 | 107% |
| C=CCC(CCC(CC=C)C(=O)OCC)C(=O)OCC (stereo not given) | 91.1% |
| BrCCCOc1ccc(Oc2ccc(OCCCBr)cc2)cc1 | 99% |

| SMILES | growth |
| --- | --- |
| CCCNC(=O)Oc1ccc(/C(=C(/CC)Cc2ccccc2)c2ccc(OCCN(CC)CC)cc2)cc1 | 92.9% |
| CC1(C)C(O)NC(Cl)=C(C#N)C1(C#N)C#N (stereo not given) | 108% |
| O=C1C(Cl)=C(Nc2ccc(Nc3ccccc3)c(NC3=C(Cl)C(=O)c4ccccc4C3=O)c2)C(=O)c2ccccc21 | 113% |
| COc1cc2c(c3c1c(=O)c1cccc(F)c1n3C)C=CC(C)(C)O2 | 94.4% |
| O=C(NCCO)C(F)(F)F | 111% |
| CCOc1ccc2nc3ccc(Cl)cc3nc2c1 | 113% |
| CC(C)(C)c1ccc(OCCOC(=O)CBr)cc1 | 107% |
| O=C(CN1CCN(c2cccc(Cl)c2)CC1)N1CCN(c2nnc(-c3ccc(Cl)cc3)c(-c3ccc(Cl)cc3)n2)CC1 | 93.8% |
| Cc1nnc(/N=C2\NC(=O)/C(=C/C=C/c3ccccc3)S2)s1 | 59.8% |
| O=P(OCCCl)(OCCCl)C(O)c1ccccc1Cl (stereo not given) | 113% |
| CC[C@H](Nc1ncnc2nc[nH]c12)c1nc2cccc(NCc3ccc(C(=O)NO)o3)c2c(=O)n1-c1ccccc1 | 100% |
| COc1ccccc1Nc1nnc(COc2ccc(CNC(=O)CCCC/C=C/C(C)C)cc2OC)o1 | 98.1% |
| OC(c1ccccc1)(c1ccccc1)C(F)(F)F | 117% |
| CCOC(=O)C1C(=O)C(=O)N(C(C)C)C1C(=O)OCC (stereo not given) | 108% |
| OCCN1CCCN(CCCN2c3ccccc3Sc3ccc(C(F)(F)F)cc32)CC1 | 30.7% |
| CNc1ccc(Nc2ccc(S(=O)(=O)O)cc2)c2c1C(=O)c1ccccc1C2=O | 112% |
| COc1cccc2c1nc1cccc(OC)c1[n+]2[O-] | 103% |
| CC(Br)c1nc2ccccc2cc1C(N)=O (stereo not given) | 107% |
| S=C(N/N=C/c1cc(Cl)cc(Cl)c1)NC12CC3CC(CC(C3)C1)C2 | 90.9% |
| O=C(OCC1CC2(Cl)C(Cl)=C(Cl)C1(Cl)C2(Cl)Cl)C1C(C(=O)OCC2CC3(Cl)C(Cl)=C(Cl)C2(Cl)C3(Cl)Cl)C2(Cl)C(Cl)=C(Cl)C1(Cl)C2(Cl)Cl (stereo not given) | 112% |
